# Only some compounds are listed: those with a hit (about 4.6% of all), similar ones and a draw of the others.
# D1 potentiator – potentiators of human D1 dopamine receptor; potentiation, % at 10 µM; actives 0.036% (n = 360,000); HEK293 TREx D1 cells, calcium flux, dopamine EC20 potentiation; in the data active means potentiation above about 30%
# D1 agonist – human D1 receptor agonism; P21728; activation, % at 2 µM; AID 504660; actives 1% (n = 360,000); HEK293 T-REx D1 cells, calcium flux, agonist mode
#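 Agonism was scored from calcium flux recorded over 180 s (1 read/s) after pintool compound addition, following a 10-cycle baseline. Cells were inducible force-coupled HEK293 TREx D1, plated overnight at 30 C and loaded with no-wash calcium dye.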
# D1 antagonist – antagonists of human D1 dopamine receptor; P21728; actives 3.2% (n = 360,000); HEK293 TREx D1 cells, calcium flux, dopamine EC80; hits give low values; AID 504652; activity change, negative = inhibition, % at 10 µM; in the data active means activity change below about -30%
#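 Tetracycline-induced HEK293 T-REx cells with force-coupled D1 receptor were loaded with a no-wash calcium dye. Compound was added after a 10 s baseline and read kinetically for 180 s; EC80 dopamine was then added and calcium flux followed another 180 s.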
# TRHR PAM – allosteric enhancers of human TRH receptor | TRHR cells, fluo-8 calcium fluorescence, EC20 TRH enhancement | enhancement, % at 2 µM | actives 0.66% (n = 360,000) | AID 493056; in the data active means enhancement above about 30%
# Target sequence (P34981 whole entry, looked up): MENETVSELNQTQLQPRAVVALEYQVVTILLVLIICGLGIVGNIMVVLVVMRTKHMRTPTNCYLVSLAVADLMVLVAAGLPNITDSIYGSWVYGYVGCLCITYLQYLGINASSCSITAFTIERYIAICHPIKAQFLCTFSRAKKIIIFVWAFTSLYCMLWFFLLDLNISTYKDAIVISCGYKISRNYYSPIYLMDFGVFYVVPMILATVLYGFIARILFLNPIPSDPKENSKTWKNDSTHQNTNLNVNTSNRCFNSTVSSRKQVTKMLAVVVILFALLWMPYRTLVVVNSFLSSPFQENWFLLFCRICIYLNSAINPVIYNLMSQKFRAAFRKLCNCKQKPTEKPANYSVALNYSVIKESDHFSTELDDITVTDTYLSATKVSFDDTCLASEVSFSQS
#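 Enhancer read-out: after compound pinning and an initial kinetic agonist-mode read, an EC20 of TRH (10 nM final) was injected and fluo-8 calcium signal (Ex 480/Em 530) followed at 1 s/cycle for 100 cycles in TRHR-expressing cells.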
# TRHR ag – activates the human TRH receptor; P34981; TRHR cells, calcium flux fluo-8, FDSS agonist mode; activation, % at 2 µM; actives 0.18% (n = 360,000)
#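 Steps: seed TRHR cells overnight; add fluo-8 no-wash Ca dye, RT 30 min–1.5 h; record 10 s baseline; pin-transfer compounds; monitor fluorescence 1 cycle/s for the agonist window. Calcium increases flag candidate agonists.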
# Numbers stand for hits; i = inactive; nt = no result given; ! = not active in a repeat. Unless noted, no stated cut-off is given here; in the data, active means activation above about 30%; inactive means the rest.
SMILES,D1 potentiator,D1 agonist,D1 antagonist,TRHR PAM,TRHR ag
CCN(CC)S(=O)(=O)c1ccc2c(c1)c(=O)c(C(=O)NCc1ccccc1Cl)cn2C,i,i,i,i,i
O=C(CC1C(=O)N(c2ccccc2)C(=O)N1Cc1ccco1)Nc1ccccc1 (stereo unspecified),i,i,-44,i,i
CNC(=O)c1ccc2c(c1)nnn2C,i,i,-87.0,i,i
O=C1CCC(C(=O)OC(C(=O)Nc2cc(Cl)cc(Cl)c2)c2ccccc2)=NN1 (stereo unspecified),i,i,i,i,i
COc1cc(CNCCN2CCOCC2)ccc1OCC(=O)NC(C)(C)C,i,32,i,i,i
O=C(Nc1cccc(C(=O)O)c1)/C(=C\c1ccc2c(c1)OCO2)NC(=O)c1ccco1,i,i,i,33,i
COc1ccc(CN2CCN(c3ncnc4sc5c(c34)CC(C)CC5)CC2)cc1F (stereo unspecified),i,i,i,i,i
C/C(=N\NC(=O)c1cc(-c2cccc(OC(C)C)c2)nc2ccccc12)c1cccnc1,i,i,-43,i,i
O=C(NCC(c1ccco1)S(=O)(=O)c1cccs1)c1ccccc1 (stereo unspecified),i,i,nt,i,i
CC(C)(C)C(=O)N1CCN(C(=O)c2ccco2)CC1,i,i,i,i,i
O=C(Cc1ccc(Cl)cc1)Nc1cccc(S(=O)(=O)Nc2ccccc2F)c1,i,i,i,i,i
CCCSc1ncc(Cl)c(C(=O)Nc2c(C(=O)c3ccc(F)cc3)oc3ccccc23)n1,i,i,i,i,i
CCc1cc2c(=O)c(-c3nc4ccccc4n3C)coc2c(CN2CCCCC2C)c1O (stereo unspecified),i,i,i,i,i
CC(NC(=O)CSc1n[nH]c(N)n1)c1ccccc1 (stereo unspecified),nt,i,i,i,i
COc1cc(CN2CCC(Oc3cc(C(=O)NC4CC4)ccc3OC)CC2)cc(OC)c1,i,i,-75,i,i
CCOC(=O)c1nn(-c2ccccc2)c(=O)c(C#N)c1C,i,i,i,i,i
Cc1ccc(C)c(NC(=O)CCCN2C(=O)C(c3ccccc3)Oc3cccnc32)c1 (stereo unspecified),i,i,i,53,i
O=C1C(=O)c2c(C(=O)c3ccccc3)coc2-c2ccccc21,i,i,-57,i,i
CC(C)N(C(=O)CN1CCN(C(=O)C2COc3ccccc3O2)CC1)C(C)C (stereo unspecified),i,i,i,i,i
CCc1ccc2nc(N(Cc3cccnc3)C(=O)Cc3ccccc3)sc2c1,i,i,nt,i,i
Cn1nc(C(=O)NCc2ccccc2)cc1C(=O)NCc1ccccc1,i,i,i,i,i
CC(NC(=O)Nc1ccc(F)cc1)C(c1cccs1)N1CCCC1 (stereo unspecified),i,72,i,i,i
COc1ccc(NC(=S)N2CCCC2c2ccc(OC)c(OC)c2)cc1 (stereo unspecified),i,i,i,i,i
CCCCNC(=O)CN1C(=O)CSc2ccc(S(=O)(=O)N3CCC(C)CC3)cc21,i,i,i,i,i
CN(C)c1ccc(/C=C/c2ccc3c4ccccc4ccc3[n+]2-c2ccccc2)cc1,i,i,-33,i,i
SMILES,D1 potentiator,D1 agonist,D1 antagonist,TRHR PAM,TRHR ag
O=C(C[n+]1cccc(CNC(=O)c2ccc(OC(F)F)cc2)c1)Nc1ccc(SC(F)F)cc1,i,i,i,i,i
Cc1ccc(S(=O)(=O)NCCC(=O)N2CCCCCC2)cc1,i,i,-36,i,i
CCN(CC)c1cccc(OC2=NS(=O)(=O)c3ccccc32)c1,i,i,i,37.4,i
CC(C)(C)c1ccc(/C=N/NC(=O)C2CCCC2)cc1,i,i,-47,i,i
CN1CCc2cccc3c2C1Cc1ccc(O)c(O)c1-3 (stereo unspecified),i,48,-75,i,i
COCCN(C(=O)COC(=O)C1=COCCO1)c1c(N)n(Cc2ccccc2)c(=O)[nH]c1=O,i,i,-61,i,i
CC(=O)Nc1ccc(S(=O)(=O)NC2CC(=O)N(c3ccc4c(c3)OCCO4)C2)cc1 (stereo unspecified),i,i,i,39.8,i
CCC(=O)N1CCc2cc(S(=O)(=O)NCCC(=O)N3CCN(c4cccc(C)c4)C(C)C3)ccc21 (stereo unspecified),i,i,-40,i,i
Cc1ccc(CNC(=O)CCc2c(C)c3cc4c(C)coc4cc3oc2=O)cc1,i,i,i,i,i
O=c1cc(-c2ccccc2)nc2c(-c3ccccc3)c(C(F)(F)F)[nH]n12,i,i,-31,i,i
O=C(C1CC(Cl)CN1S(=O)(=O)c1ccc(Cl)cc1)N1CCOCC1 (stereo unspecified),i,i,-36,i,i
COc1ccc2c(c1)NC(c1ccc(Cl)cc1)=NC(c1cccs1)=N2,i,i,i,i,i
O=C(C1CCC1)N1CCN(c2cccc(C(F)(F)F)c2)CC1,i,i,-54,i,i
CCOC(=O)c1ccccc1NC(=O)CSc1nccn1Cc1ccco1,i,i,i,i,i
O=C(/C=C/c1ccc(Cl)cc1Cl)NCCSCc1ccccc1,i,i,-45.8,i,i
Cn1cnnc1SCC(=O)Nc1ccc(C#N)cc1,i,i,-36.5,i,i
C=CCn1c(CCCOc2ccc(Cl)cc2Cl)n[nH]c1=S,i,i,-46,i,i
COC(=O)c1ccc(C)c(NC(=O)CCSc2ccc(C)cc2)c1,i,i,i,34,i
Cc1ccccc1Cn1ccn(-c2ccc(F)c(F)c2)c(=O)c1=O,i,i,i,i,i
COc1ccc(-n2nnc3c(SCC(=O)OCc4ccccc4)ncnc32)cc1,i,i,i,31,i
Cc1c(C(=O)NCc2c(F)cc(F)cc2F)oc2ccc(S(=O)(=O)N3CCOCC3)cc12,i,i,-45,i,i
COc1ccc(S(=O)(=O)Nc2cccc(-c3ccc(N4CCC(C)CC4)nn3)c2)cc1OC,i,i,i,i,i
CC1CCCCC12NC(=O)N(CC(=O)N1CCN(S(=O)(=O)Cc3ccccc3)CC1)C2=O (stereo unspecified),i,i,-35,i,i
CCc1ccc(/C=C/C(=O)c2ccc(N3CCOCC3)cc2)cc1,i,i,i,i,i
COc1cc(NC(=O)CCN2CCN(c3ccccc3F)CC2)cc(OC)c1,i,i,-42.2,i,i
CC1CCN(S(=O)(=O)c2ccc3c(c2)CCN3C(=O)Nc2ccccc2Br)CC1,i,i,i,i,i
COC(=O)C(Sc1nc(C)cc(C)c1C#N)c1ccccc1 (stereo unspecified),i,i,-32.4,i,i
O=C(Nc1ccc2c(c1)OCCO2)N1CCN(c2ccccc2)CC1,i,i,-46,i,i
CCOC(=O)/C(C#N)=C/c1ccc(-c2ccc(Br)cc2)o1,i,i,i,36.8,i
CCCOc1ccc(C2=NC(c3ccc(F)cc3)=Nc3ccc(OC)cc3N2)cc1,i,i,i,i,i

# Source: PubChem BioAssay
